In the supplement of paper PMC10849652:
Targets with a hit are over-represented here; the source holds about 8,800 in all. About 0.5% of all pairs of compound and target were hits.

What was measured:
Test in all cases: log2 fold change, soluble protein after heating vs DMSO (PISA); higher = thermal stabilisation; K562 lysate, 10 uM; active = over 0.2 and 3.5 SD of the protein, either way, in both replicates (recomputed)
[1] = compound: C1=CC=C(C=C1)[C@H](COC2=CC3=C(C=C2)NC(=O)N3)NC(=O)C4=CC=CN(C4=O)CC5=CC(=C(C=C5)F)F
Summary of the method: (§1)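 To prepare the extract, K562 pellets were dounce-homogenised in PBS pH 7.4 with 1 mM MgCl2, giving crude material at 1 mg/mL protein. This was treated with 10 μM compound for 30 min, then heated in aliquots for 3 min over 48°C-58°C before pooling and addition of NP-40 to 0.5% at 4°C. Centrifugation at 21,000xg for 90 min left soluble protein in the supernatant, which TMTpro 16plex LC-MS/MS quantified with equalised channel sums. Results are log-two fold changes in thermal stability compared with solvent controls, from duplicates.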

[2] = compound: CC1=C(SC2=C1C(=N[C@H](C3=NN=C(N32)C)CC(=O)N)C4=CC=C(C=C4)Cl)C
Summary of the method: as §1

[3] = compound: CC1=C2C(=CC=C1)N=C(N(C2=O)C3=CC=CC=C3C)CN4C=NC5=C(N=CN=C54)N
Summary of the method: as §1

[4] = compound: Cc1sc2c(c1C)C(c1ccc(Cl)cc1)=N[C@@H](CC(=O)OC(C)(C)C)c1nnc(C)n1-2
Summary of the method: as §1

[5] = compound: c1ccc([C@@H]2C[C@H]2NC2CCNCC2)cc1
Summary of the method: as §1

Measured: log2 fold change

HDLBP, A0A024R4E5
inactive: [1] -0.024 | [2] -0.013 | [3] 0.017 | [4] -0.018 | [5] 0.008

ISCA1 isoform 2 (UniProt Q9BUE6)
inactive: [1] 0.005 | [2] -0.03 | [3] 0.016 | [4] -0.021 | [5] 0.099

IRAK4 (UniProt Q9NWZ3)
inactive: [1] -0.02 | [2] -0.014 | [3] 0.022 | [4] -0.08 | [5] -0.024

GNB1 (UniProt P62873)
inactive: [1] 0.042 | [2] -0.051 | [3] -0.038 | [4] 0.069 | [5] -0.329

HSPA8 (UniProt E9PK54)
inactive: [1] 0.065 | [2] -0.031 | [3] -0.031 | [4] -0.046 | [5] -0.125

GLB1 (UniProt P16278)
UniProt P16278, sequence (P16278 whole entry, looked up): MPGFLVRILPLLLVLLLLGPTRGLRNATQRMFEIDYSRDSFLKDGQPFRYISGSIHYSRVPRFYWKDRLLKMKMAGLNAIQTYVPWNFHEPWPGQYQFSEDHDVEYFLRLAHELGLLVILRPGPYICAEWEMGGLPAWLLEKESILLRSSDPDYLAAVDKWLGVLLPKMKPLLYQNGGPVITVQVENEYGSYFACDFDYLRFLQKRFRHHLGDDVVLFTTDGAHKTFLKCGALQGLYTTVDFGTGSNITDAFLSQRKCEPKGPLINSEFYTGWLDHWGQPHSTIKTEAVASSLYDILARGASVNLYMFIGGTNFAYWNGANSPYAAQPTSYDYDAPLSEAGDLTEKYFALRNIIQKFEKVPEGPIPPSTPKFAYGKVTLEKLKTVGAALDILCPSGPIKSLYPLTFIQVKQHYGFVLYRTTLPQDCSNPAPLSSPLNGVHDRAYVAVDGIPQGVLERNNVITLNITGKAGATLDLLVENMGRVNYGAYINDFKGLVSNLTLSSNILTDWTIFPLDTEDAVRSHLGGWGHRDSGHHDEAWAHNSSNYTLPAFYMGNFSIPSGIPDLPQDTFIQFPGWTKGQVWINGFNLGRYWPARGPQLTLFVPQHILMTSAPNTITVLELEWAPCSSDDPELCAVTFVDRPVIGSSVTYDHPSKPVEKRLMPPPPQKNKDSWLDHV
inactive: [1] 0.02 | [2] 0.033 | [3] 0.046 | [4] 0.016 | [5] -0.019

GSE1 (UniProt Q14687)
inactive: [1] -0.031 | [2] 0.005 | [3] -0.002 | [4] -0.015 | [5] 0.184

HDHD5 (UniProt Q9BXW7)
inactive: [1] 0 | [2] 0.071 | [3] 0.032 | [4] -0.05 | [5] -0.012

IGF2BP3 (UniProt O00425)
UniProt O00425, sequence (O00425 whole entry, looked up): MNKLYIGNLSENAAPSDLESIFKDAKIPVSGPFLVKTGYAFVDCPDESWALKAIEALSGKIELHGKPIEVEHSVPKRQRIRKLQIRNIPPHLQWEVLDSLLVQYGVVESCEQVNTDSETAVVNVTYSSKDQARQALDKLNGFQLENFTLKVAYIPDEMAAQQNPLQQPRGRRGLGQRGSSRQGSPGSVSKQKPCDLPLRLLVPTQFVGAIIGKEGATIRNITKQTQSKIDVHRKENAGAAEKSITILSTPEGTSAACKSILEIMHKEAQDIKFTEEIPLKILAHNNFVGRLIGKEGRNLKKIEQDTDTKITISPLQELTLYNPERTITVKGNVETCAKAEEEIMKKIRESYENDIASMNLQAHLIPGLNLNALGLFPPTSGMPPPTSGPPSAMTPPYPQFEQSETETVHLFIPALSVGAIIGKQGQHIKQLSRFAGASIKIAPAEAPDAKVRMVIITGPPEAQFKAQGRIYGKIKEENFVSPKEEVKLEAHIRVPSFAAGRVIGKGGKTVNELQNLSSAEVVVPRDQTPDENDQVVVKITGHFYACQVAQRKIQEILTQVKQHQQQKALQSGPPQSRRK
inactive: [1] -0.02 | [2] 0.005 | [3] 0.009 | [4] 0.035 | [5] -0.002

IMMT (UniProt Q16891)
inactive: [1] -0.089 | [2] 0.016 | [3] 0.017 | [4] 0.022 | [5] 0.038

KBTBD2 (UniProt Q8IY47)
inactive: [1] 0.016 | [2] -0.005 | [3] 0.025 | [4] 0.012 | [5] -0.119

HK2 (UniProt P52789)
inactive: [1] -0.021 | [2] -0.016 | [3] 0.043 | [4] 0.019 | [5] 0.063

HMGB2 (UniProt P26583)
UniProt P26583, sequence (P26583 whole entry, looked up): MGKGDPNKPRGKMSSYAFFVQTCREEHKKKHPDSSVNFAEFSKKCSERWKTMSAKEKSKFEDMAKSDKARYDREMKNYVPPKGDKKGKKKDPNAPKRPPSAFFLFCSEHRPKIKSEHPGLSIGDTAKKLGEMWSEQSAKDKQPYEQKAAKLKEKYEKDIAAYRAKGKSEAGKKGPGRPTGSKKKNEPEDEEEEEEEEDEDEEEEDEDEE
inactive: [1] 0.022 | [2] -0.069 | [3] -0.03 | [4] 0.036 | [5] 0.161

IMPDH2 (UniProt H0Y4R1)
inactive: [1] -0.048 | [2] 0 | [3] -0.077 | [4] -0.018 | [5] -0.203

IMPDH2 (UniProt P12268)
inactive: [1] 0 | [2] -0.014 | [3] -0.007 | [4] 0.045 | [5] 0.017

HEATR6 (UniProt Q6AI08)
inactive: [1] -0.039 | [2] -0.086 | [3] 0.05 | [4] 0.008 | [5] 0.014

GOLPH3L (UniProt Q9H4A5)
inactive: [1] -0.046 | [2] 0.005 | [3] 0.022 | [4] -0.009 | [5] 0.021

ILRUN (UniProt Q9H6K1)
inactive: [1] 0.078 | [2] -0.021 | [3] 0.03 | [4] 0.009 | [5] 0.028

GTF2I (UniProt P78347)
UniProt P78347, sequence (P78347 whole entry, looked up): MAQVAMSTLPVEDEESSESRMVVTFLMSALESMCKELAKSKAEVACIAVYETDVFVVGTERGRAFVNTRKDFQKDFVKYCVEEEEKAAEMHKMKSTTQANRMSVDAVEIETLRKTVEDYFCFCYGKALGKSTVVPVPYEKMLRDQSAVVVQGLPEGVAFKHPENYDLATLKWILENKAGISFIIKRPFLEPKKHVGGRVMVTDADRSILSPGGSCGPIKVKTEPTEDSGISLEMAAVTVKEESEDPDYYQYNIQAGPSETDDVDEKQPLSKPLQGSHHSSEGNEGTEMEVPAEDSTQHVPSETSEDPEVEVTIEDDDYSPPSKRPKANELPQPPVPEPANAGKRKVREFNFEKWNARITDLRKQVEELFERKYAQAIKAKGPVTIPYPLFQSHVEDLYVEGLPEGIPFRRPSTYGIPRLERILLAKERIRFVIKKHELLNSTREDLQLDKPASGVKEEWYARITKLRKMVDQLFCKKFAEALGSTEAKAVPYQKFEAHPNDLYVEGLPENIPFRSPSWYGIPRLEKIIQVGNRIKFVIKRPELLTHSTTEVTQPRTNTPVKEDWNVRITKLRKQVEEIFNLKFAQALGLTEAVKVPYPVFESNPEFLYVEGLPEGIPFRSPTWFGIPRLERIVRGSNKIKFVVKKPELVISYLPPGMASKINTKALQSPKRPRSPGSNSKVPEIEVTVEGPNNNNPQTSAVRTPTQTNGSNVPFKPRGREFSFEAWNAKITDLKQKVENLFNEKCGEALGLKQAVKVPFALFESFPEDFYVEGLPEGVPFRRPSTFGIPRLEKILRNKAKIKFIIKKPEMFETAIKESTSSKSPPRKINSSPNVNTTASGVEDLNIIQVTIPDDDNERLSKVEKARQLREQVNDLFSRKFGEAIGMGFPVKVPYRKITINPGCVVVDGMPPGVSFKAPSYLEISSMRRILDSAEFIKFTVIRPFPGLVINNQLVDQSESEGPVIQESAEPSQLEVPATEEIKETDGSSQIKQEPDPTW
inactive: [1] -0.026 | [2] 0 | [3] 0.009 | [4] 0.015 | [5] 0.061

HNRNPLL (UniProt Q8WVV9)
UniProt Q8WVV9, sequence (Q8WVV9 whole entry, looked up): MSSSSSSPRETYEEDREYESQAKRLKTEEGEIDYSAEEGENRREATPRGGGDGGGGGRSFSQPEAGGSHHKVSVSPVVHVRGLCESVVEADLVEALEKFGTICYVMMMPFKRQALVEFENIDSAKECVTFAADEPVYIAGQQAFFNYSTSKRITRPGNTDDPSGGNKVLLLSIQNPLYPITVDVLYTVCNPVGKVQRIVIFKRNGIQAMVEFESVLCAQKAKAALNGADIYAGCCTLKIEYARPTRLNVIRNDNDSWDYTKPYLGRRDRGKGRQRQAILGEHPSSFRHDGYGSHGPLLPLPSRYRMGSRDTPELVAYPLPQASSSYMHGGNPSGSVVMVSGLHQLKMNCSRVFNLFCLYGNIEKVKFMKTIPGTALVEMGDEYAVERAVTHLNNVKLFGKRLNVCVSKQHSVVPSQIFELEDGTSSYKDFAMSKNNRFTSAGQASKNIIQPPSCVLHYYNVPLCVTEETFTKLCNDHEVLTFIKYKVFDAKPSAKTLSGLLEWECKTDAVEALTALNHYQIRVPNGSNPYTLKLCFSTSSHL
inactive: [1] 0.018 | [2] 0.028 | [3] 0.007 | [4] 0.022 | [5] 0.036

HEATR3 (UniProt Q7Z4Q2)
UniProt Q7Z4Q2, sequence (Q7Z4Q2 whole entry, looked up): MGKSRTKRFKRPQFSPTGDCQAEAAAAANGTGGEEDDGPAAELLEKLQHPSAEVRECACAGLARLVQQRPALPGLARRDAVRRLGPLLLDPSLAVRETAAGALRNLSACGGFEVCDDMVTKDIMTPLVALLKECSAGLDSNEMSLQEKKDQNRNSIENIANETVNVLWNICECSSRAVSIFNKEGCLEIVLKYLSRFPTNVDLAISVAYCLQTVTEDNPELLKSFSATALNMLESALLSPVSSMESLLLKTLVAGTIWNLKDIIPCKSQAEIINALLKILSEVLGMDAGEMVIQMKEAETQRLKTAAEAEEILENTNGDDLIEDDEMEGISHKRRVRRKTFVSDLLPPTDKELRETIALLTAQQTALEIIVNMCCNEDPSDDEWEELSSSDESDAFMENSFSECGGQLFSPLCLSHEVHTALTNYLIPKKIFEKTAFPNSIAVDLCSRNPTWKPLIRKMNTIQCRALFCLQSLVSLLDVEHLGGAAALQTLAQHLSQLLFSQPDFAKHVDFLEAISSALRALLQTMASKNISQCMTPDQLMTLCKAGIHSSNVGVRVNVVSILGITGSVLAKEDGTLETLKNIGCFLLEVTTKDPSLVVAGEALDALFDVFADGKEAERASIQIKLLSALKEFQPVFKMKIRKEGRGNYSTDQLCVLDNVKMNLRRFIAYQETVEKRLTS
inactive: [1] -0.101 | [2] 0.022 | [3] 0.008 | [4] -0.024 | [5] 0.028

IRF2BPL (UniProt Q9H1B7)
inactive: [1] 0.055 | [2] -0.057 | [3] 0 | [4] 0.047 | [5] -0.134

HMGA1 (UniProt P17096)
UniProt P17096, sequence (P17096 whole entry, looked up): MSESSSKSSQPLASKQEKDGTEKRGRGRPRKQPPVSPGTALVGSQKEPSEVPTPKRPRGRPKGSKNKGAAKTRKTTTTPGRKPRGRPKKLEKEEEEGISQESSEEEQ
inactive: [1] 0.009 | [2] 0.024 | [3] 0.011 | [4] -0.031 | [5] -0.135

HSPB1 (UniProt P04792)
UniProt P04792, sequence (P04792 whole entry, looked up): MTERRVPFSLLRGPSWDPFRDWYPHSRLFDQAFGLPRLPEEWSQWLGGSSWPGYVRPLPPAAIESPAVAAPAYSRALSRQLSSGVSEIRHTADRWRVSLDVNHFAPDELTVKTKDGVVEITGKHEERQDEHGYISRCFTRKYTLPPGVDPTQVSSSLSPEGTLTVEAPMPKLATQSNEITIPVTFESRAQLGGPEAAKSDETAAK
inactive: [1] -0.091 | [2] 0.002 | [3] 0.002 | [4] -0.017 | [5] 0.028

INTS7 (UniProt Q9NVH2)
UniProt Q9NVH2, sequence (Q9NVH2 whole entry, looked up): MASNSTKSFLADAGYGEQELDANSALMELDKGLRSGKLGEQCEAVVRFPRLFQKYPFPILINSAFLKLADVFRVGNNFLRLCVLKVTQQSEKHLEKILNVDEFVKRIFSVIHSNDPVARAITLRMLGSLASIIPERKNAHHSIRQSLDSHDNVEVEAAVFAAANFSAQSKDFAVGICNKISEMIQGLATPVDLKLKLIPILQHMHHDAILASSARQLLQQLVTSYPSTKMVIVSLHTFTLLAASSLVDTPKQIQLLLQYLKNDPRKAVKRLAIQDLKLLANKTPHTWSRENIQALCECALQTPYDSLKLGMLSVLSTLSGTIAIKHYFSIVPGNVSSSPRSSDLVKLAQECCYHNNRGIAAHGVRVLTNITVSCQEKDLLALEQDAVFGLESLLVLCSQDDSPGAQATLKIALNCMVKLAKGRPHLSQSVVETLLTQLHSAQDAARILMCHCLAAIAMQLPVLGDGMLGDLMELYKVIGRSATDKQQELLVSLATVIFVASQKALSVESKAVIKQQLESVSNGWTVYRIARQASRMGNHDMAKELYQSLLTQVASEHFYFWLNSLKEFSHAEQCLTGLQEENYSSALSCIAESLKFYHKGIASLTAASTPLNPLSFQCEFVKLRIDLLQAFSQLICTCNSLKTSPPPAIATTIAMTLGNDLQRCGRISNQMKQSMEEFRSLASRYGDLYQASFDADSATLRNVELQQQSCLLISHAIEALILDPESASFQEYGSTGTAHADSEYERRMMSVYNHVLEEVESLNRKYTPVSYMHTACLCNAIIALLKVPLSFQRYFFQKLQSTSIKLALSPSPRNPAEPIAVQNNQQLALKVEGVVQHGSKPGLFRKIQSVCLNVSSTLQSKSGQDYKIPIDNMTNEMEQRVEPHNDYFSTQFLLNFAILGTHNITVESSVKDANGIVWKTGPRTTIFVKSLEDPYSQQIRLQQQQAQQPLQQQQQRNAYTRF
inactive: [1] -0.06 | [2] 0.007 | [3] 0.016 | [4] 0.009 | [5] -0.001
